High-throughput results as filed in PubChem.
The list is not random: actives were taken first. Their share in the collection is about 17%.
TDP1 inh: inhibitors of human tyrosyl-DNA phosphodiesterase TDP1. Q9NUW8. recombinant TDP1, AlphaScreen DNA substrate cleavage. Potency, µM (series often up to 130 µM), usual class: inhibitors. 350,000 tested, 0.28% active. AID 485290; note: nearly all actives have a fitted effect of over 40% in size
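AlphaScreen read-out: signal falls as enzyme removes the 3' tyrosine-FITC from a 5'-biotinylated DNA oligo (15 nM, 5 min, RT). Enzyme was E. coli-made recombinant Tdp1 at 1 nM, exposed to compound for 15 min beforehand; beads 10 ug/ml, 10 min.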
DT40 TDP1 CPT: growth inhibition of DT40 Tdp1-/-;hTDP1 cells with camptothecin (screen for TDP1 inhibitors). chicken DT40 Tdp1-/-;hTDP1 cells + 20 nM CPT, ATP luminescence, 48 h. Potency, µM (titrated, usually from 46.2 µM), usual class: inhibitors. 420,000 tested, 12% active. AID 686979; note: nearly all actives have a fitted effect of over 55% in size
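Cell growth measured by CellTiter-Glo luminescence after a minimum 48 h, 37 C compound exposure with 20 nM CPT in Tdp1-knockout DT40 cells stably expressing hTDP1, seeded 400/well; qHTS titration format.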
ClpP mod: qHTS Assay for Activators of ClpP; ATP-dependent Clp protease proteolytic subunit (Bacillus subtilis (strain 168)), P80244; purified B. subtilis ClpP, FRET peptide cleavage, 20 min; Potency, µM (highest dose often 57.5 µM); 340,000 tested, 1.9% active; AID 651965, 2013; active = well fitted falling curve with a large enough effect; inconclusive = small, poorly fitted or top-dose-only effect; inactive = no such curve, though single readings can be large or run the other way; note: the source files actives as falling curves though it sought activators and does not explain the sign; nearly all actives have a fitted effect of over 65% in size
Target sequence (P80244 whole entry, looked up): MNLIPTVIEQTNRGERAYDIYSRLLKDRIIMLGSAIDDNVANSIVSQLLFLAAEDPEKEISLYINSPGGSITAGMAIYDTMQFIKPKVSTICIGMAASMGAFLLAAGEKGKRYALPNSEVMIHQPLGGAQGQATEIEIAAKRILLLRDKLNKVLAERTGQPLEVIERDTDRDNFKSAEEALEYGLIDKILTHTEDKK
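FRET quenching reversal measured ClpP activation: 10 microg/mL B. subtilis ClpP at pH 8 with the FRET-FV decapeptide, read at 430 nm after 320 nm excitation. The 20-min minus 0-min signal was scaled between DMSO/no-enzyme wells and ADEP (5.8 microM final).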
TDP1 cell noCPT: qHTS for Inhibitors of human tyrosyl-DNA phosphodiesterase 1 (TDP1): qHTS in cells in absence of CPT. 420,000 tested, 15% active. DT40 Tdp1-/- hTDP1 cells, no CPT, ATP luminescence, 48 h. Potency, µM (doses to about 46.2 µM), most hits filed as inhibitors. AID 686978, 2013; note: nearly all actives have a fitted effect of over 55% in size
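Luminescent ATP content (CellTiter-Glo) served as the growth readout. Knockout chicken DT40 cells expressing human TDP1 were exposed to compounds without camptothecin for a minimum 48 hr at 37 °C.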
Numbers stand for hits; n = inactive; u = inconclusive; x = no result given; [ ] = another dose, or the depositor's remark. Unless noted, calls come from the whole dose curve; as a rule, active = well fitted curve in the direction sought with a large enough effect; inconclusive = small, poorly fitted or top-dose-only effect, or another doubt; inactive = no such curve, though single readings can be large; an effect the other way counts as inactive or inconclusive.

SMILES	TDP1 inh	DT40 TDP1 CPT	ClpP mod	TDP1 cell noCPT
N#C/C(=C\C=C\c1ccccc1)c1nc(-c2ccc3c(c2)OCO3)cs1	n	n	n	n
Cc1ccccc1NC(=O)C(=O)N/N=C/c1cccc(Br)c1	n	n	n	n
Cc1ccc(NC(=O)CN2C(=O)CCSc3ccc(S(=O)(=O)N4CCCC4)cc32)cc1C	n	u	n	u
CCCCN(C(=O)C1CCN(C(=O)c2ccccc2C)CC1)c1c(N)n(CC(C)C)c(=O)[nH]c1=O	x	n	n	n
COc1ccc(-c2nnn(CC(=O)N(Cc3ccc(F)cc3)C(C(=O)NC3CCCC3)c3ccc(F)cc3)n2)cc1 (stereo not drawn)	x	20.6µM	n	u
COc1ccc(C(=O)OC(C)C(=O)NCC2CCCCC2)cc1S(=O)(=O)N1CCOCC1 (stereo not drawn)	n	n	n	n
CC1(C)Cc2c(C#N)c(N)n(-c3ccccc3)c(=S)c2CO1	n	n	x	n
O=[N+]([O-])c1cccc(-c2nc(-c3ccccc3)c(-c3cccs3)[nH]2)c1	n	n	n	u
CC(C)Cc1nnc(NC(=O)CCC(=O)Nc2ccc(Cl)cc2)s1	n	n	x	n
CCOc1ccc(C(=O)CC(NCc2cccs2)C(=O)O)cc1 (stereo not drawn)	n	8.2µM	x	16.4µM
Cc1ccc2c(c1)nnn2C1CCN(CC(=O)Nc2ccccc2N2CCOCC2)CC1	n	18µM	n	23µM
CCCCN1C(=N)N([C@@H](CCC)CN2CCC[C@H]2CN2C(N)=NC[C@@H]2Cc2ccccc2)C[C@H]1[C@H](C)CC	n	13µM	n	12µM
CCCn1cc2c(c1-c1ccc(C)cc1)c(=O)n(C)c(=O)n2C	n	u	x	20.6µM
CN1C(=O)c2ccc(N3CCCC3)cc2C1=O	n	u	n	u
CCc1ccc2oc(C(=O)NCc3ccncc3)c(C)c2c1	n	18.4µM	28.2µM	14.6µM
CCOc1cc(C(=S)N2CCCC2)ccc1OCC(=O)Nc1c(C)cc(C)cc1C	n	18µM	n	16µM
O=C(Cc1ccccc1F)OCC(=O)N1CCc2ccccc21	n	n	x	n
CC1Cc2ccccc2N1C(=O)CCS(=O)(=O)c1ccc2c(c1)NC(=O)CS2 (stereo not drawn)	n	23.1µM	n	u
CC(C)c1c(C(=O)N/N=C/c2cccc3ccccc23)nnn1-c1nonc1N	n	u	n	u
CCc1ccc([C@@H]2CC(=O)[C@@H]3CN(S(=O)(=O)c4ccccc4C)[C@H](c4ccc(Cl)cc4)C[C@@H]3N2S(=O)(=O)c2ccc(C)cc2)cc1	x	n	n	n
CCN(C[C@H]1N[C@@](Cc2ccccc2)(C(=O)OC)[C@H]2C(=O)N(Cc3ccccc3)C(=O)[C@@H]12)C(=O)Nc1ccc(C)cc1	n	u	n	16µM
COc1ccc(CN(Cc2ccc(C(=O)O)cc2)C(=S)Nc2cccc(C)c2)cc1OC	n	n	x	n
COc1ccc(-n2c(=O)c(-c3cn(C)c4ccccc34)nc3cncnc32)cc1	x	n	x	n
COc1ccccc1N1C(C)=CC(=C(C#N)c2nc3ccccc3s2)C=C1C	n	8.2µM	n	13µM
COC1OC2COC(c3ccccc3)OC2C2OC12 (stereo not drawn)	x	n	n	n
SMILES	TDP1 inh	DT40 TDP1 CPT	ClpP mod	TDP1 cell noCPT
O=C1NC(Cc2ccccc2)c2nc3cc(Cl)ccc3c(=O)n2-c2ccccc21 (stereo not drawn)	n	x	x	x
Cc1ccc(C(=O)c2oc3ccccc3c2NC(=O)c2cc(-c3ccc(Cl)cc3)on2)cc1	n	n	n	n
CC(C)(C)c1ccc(OCCCCCCN2CCNCC2)cc1	x	18.4µM	x	8.2µM
Cc1c(C(=O)N2CCCCC2C)sc2ncnc(N3CCc4ccccc4C3)c12 (stereo not drawn)	n	u	x	13µM
COc1ccc(NC(=O)CN(C)C(=O)c2c(-c3c(F)cccc3Cl)noc2C)cc1	x	n	n	n
Cc1cccc(-c2cc(C(=O)NCc3ccccn3)c3ccccc3n2)c1	n	16µM	n	13µM
CCn1c(C)c(C)c2cc(C(=O)N3CCN(c4ccccc4)CC3)ccc21	n	18µM	n	u
CCOC(=O)CC1(C)Sc2ccccc2N1S(=O)(=O)c1ccc(C)cc1 (stereo not drawn)	x	u	n	u
O=C(COc1ccc(C(=S)N2CCOCC2)cc1Cl)Nc1ccccc1Cl	n	n	x	n
CCN(C(=O)CCNC(=O)Cn1cnc2ccccc2c1=O)c1cccc(Cl)c1	n	n	n	n
CCSc1nc2ccccc2[nH]1	n	n	n	n
CCOc1ccc(/C=C/c2nc(C#N)c(NCCCN(C)C)o2)cc1	n	21µM	n	u
COc1ccc(NCC(=O)Nc2cccc(S(=O)(=O)N3CCCC3)c2)cc1Cl	n	u	n	13µM
Cc1ccccc1Cn1c(=O)c2c(nc3n2CCCN3Cc2ccccc2)n(C)c1=O	x	21µM	n	u
Cc1ccc2nc(C(C)(C)C)c(Cc3cccc(F)c3)n2c1	x	15µM	n	18µM
Cc1ccc(C(=O)N(Cc2cc3cc4c(cc3nc2N2CCOCC2)CCC4)CC2CCCO2)s1 (stereo not drawn)	x	n[9.04 µM]	x	n
O=C(CCN1C(=O)/C(=C/c2ccccc2Cl)SC1=S)NC1CCCC1	n	8.2µM	n	9.2µM
COc1ccc(NC(=O)CSc2nnc3ccc(-c4ccccn4)nn23)cc1	x	n	15.8µM	n
COc1ccc(C)cc1NC(=O)C1CCN(C(=O)c2ccc(C(C)(C)C)cc2)CC1	x	u	x	18µM
COc1cccc(CNC(=O)c2ccc(CS(=O)(=O)Cc3ccc(C)cc3)o2)c1	n	n	n	n
COc1ccc2[nH]c3c(N4CC(C)OC(C)C4)ncnc3c2c1 (stereo not drawn)	n	u	u	15µM
Cc1ccc(NC(=O)C2CCCN(c3nc4ccccc4s3)C2)c(C)c1 (stereo not drawn)	n	n	n	n
O=c1[nH]c(N2CCCCC2)nc2ncn(Cc3ccccc3)c12	n	u	n	u
COc1ccc(N=C(c2ccccc2)c2c(C)[nH]n(-c3ccccc3)c2=O)c(OC)c1	n	u	x	18.4µM
COc1ccccc1C(CNC(=O)c1cccc(S(=O)(=O)Nc2ccc(F)cc2)c1)N1CCCC1 (stereo not drawn)	x	u	n	20.6µM
